This passage reports Potency results from PubChem BioAssay AID588342 (National Center for Advancing Translational Sciences (NCATS), 2011).

In all, about 360,000 compounds went through this assay and about 25,000 (6.9%) were called active. Entries that show only a call come without a potency. Inconclusive results (about 9%) are left out. Calls follow the shape of the dose curve; as a rule, active = well fitted inhibition curve with a large enough effect; inconclusive = small, poorly fitted or top-dose-only effect; inactive = flat fitted curve, though single readings scatter. Only a selection was taken, and actives are over-represented in it overall.
Potency is read from the fitted curve at half-maximal effect.

Sequence of Luciferin 4-monooxygenase (Photinus pyralis) (P08659 whole entry, looked up): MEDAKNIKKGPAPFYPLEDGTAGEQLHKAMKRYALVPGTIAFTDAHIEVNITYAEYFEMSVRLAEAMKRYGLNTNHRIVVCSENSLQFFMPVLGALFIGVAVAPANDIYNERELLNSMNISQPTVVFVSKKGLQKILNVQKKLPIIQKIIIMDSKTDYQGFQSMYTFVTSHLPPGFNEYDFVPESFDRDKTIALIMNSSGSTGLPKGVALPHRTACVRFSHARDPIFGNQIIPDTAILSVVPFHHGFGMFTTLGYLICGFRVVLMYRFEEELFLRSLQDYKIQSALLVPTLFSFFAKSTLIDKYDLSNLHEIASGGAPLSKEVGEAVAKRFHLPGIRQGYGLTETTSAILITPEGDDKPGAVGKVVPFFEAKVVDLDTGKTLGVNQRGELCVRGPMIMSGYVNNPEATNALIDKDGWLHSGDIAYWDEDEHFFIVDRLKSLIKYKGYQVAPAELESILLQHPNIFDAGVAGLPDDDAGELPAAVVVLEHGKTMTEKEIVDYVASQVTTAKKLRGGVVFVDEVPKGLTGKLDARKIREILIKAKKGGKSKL

The target in the test is Luciferin 4-monooxygenase (Photinus pyralis) (UniProt P08659). Briefly: qHTS profiling assay for firefly luciferase inhibitor/activator using purifed enzyme and Km concentrations of substrates (counterscreen for miR-21 project). Also: nearly all actives have a fitted effect of over 55% in size. Particulars: purified FLuc, luminescence inhibition; series mostly up to 57.5 µM. In a few lines:
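Purified P. pyralis luciferase (10nM final) with 10uM D-luciferin and 10uM ATP (Km levels) in 50mM Tris acetate pH 7.5, 10mM Mg acetate, 0.01% Tween-20, 0.05% BSA; qHTS 6-point titration, ~60 µM downward; luminescence read.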
For the molecule `COc1cc(N=Cc2c(O)[nH]c3ccccc23)cc(OC)c1OC`, the Potency result is “inactive”.

For `Cc1cccc(C(=O)Nc2nnc(S(=O)(=O)N3CCCCCC3)s2)c1`, the Potency is 26.9 µM (active).

Consider `O=C(COC(=O)c1ccccc1C(=O)c1ccccc1)c1ccco1`, for which the Potency entry was “inactive”.

Take `Cc1cc(C)c2oc(-c3cccc(NC(=O)c4cccc(F)c4)c3C)nc2c1`: the Potency was 0.849 µM (active).

As for `C=CCNC(=S)NNC(=O)COc1c(Cl)cc(Cl)cc1Cl`, the Potency entry is “inactive”.

On to `CC(=O)c1ccc(NC(=O)C2CCN(S(=O)(=O)c3c(C)noc3/C=C/c3ccc(C)cc3)CC2)cc1`, for which the Potency entry is “inactive”.

As to `O=C(CC(c1cccs1)N1Cc2ccccc2C1=O)Nc1ccc(F)c(F)c1` (stereo not drawn), the Potency entry was “inactive”.

In the case of `FC(F)(F)c1cc(Nc2nc3ccccc3c3nncn23)ccc1Cl`, the Potency result is “inactive”.

As for `O=C(Cn1ncn2nc(-c3cccs3)cc2c1=O)NCc1cccc(Br)c1`, the Potency entry was “inactive”.

As to `COc1ccccc1CNC(=O)c1ccc(CS(=O)c2ccccc2Cl)o1` (stereo not drawn), the Potency entry was “inactive”.

On to `COc1ccccc1C1=Nc2cccc3cccc(c23)N1`, for which the Potency is 16.9 µM (active).

Regarding `COc1cc(C(=O)OCC(=O)NC23CC4CC(CC(C4)C2)C3)cc(OC)c1OC`, the Potency result was “inactive”.

Regarding `COc1ccc(-c2nc3n(c2Br)CCC3)cc1`, the Potency was 7.57 µM (active).

Turning to `Cc1sc2ncnc(N3CCC(C(=O)Nc4ccc(F)cc4Cl)CC3)c2c1C`, the Potency result is “inactive”.

With `CCCCOc1ccc(CNC(=O)c2ccc3c(c2)N(C)C(=O)C2CCCCN32)cc1` (stereo not drawn), the Potency entry was “inactive”.

Take `O=[N+]([O-])c1ccc(N=Cc2c(O)ccc3ccccc23)cc1`: the Potency result is “inactive”.

`O=S(=O)(Cc1nnnn1-c1ccccc1)c1ccccc1`: the Potency result is “inactive”.

On to `COc1ccc(Cl)cc1NC(=O)CN(C)C(=O)CNC(=O)C12CC3CC(CC(C3)C1)C2`, for which the Potency entry is “inactive”.

With `COc1ccccc1C(=O)NC(=O)COC(=O)C1CC1`, the Potency was 9.53 µM (active).

Consider `Cc1cc(-n2nc(C)cc2C)n2ncc(-c3ccccc3)c2n1`, for which the Potency result is “inactive”.

For `O=C(NNS(=O)(=O)c1ccc(F)cc1)c1cnccn1`, the Potency result is “inactive”.

Regarding `Cc1cc(NC(=O)CSCc2ccccc2C)no1`, the Potency entry is “inactive”.

Regarding `CCCCNC(=O)C1CCC(CNS(=O)(=O)c2ccc(NC(C)=O)cc2)CC1` (stereo not drawn), the Potency entry is “inactive”.

As to `O=C(O)c1ccc(N/N=C/c2ccc3ncccc3c2)cc1`, the Potency was 0.675 µM (active).

On to `N#C/C(=C(/O)Cc1cccc2ccccc12)c1nc2ccccc2s1`, for which the Potency result is “inactive”.

Turning to `COc1cccc(NC(=O)c2nn(C34CC5CC(CC(C5)C3)C4)cc2[N+](=O)[O-])c1`, the Potency entry is “inactive”.

Regarding `COC(=O)[C@]1(C)N[C@H](c2ccc(-c3ccc(Cl)c(Cl)c3)cc2)[C@@H]2C(=O)N(C)C(=O)[C@@H]21`, the Potency is 15.1 µM (active).

As to `Cc1c(NC(=O)Nc2ccccc2Cl)sc(=S)n1C`, the Potency result is “inactive”.

For `CCN(C(=O)CSc1nnc(C)n2c1cc1occc12)c1ccccc1`, the Potency result is “inactive”.

For `Cc1c(Cl)cccc1NC(=O)Nc1ccc(C(=O)N2CCCC2)cc1`, the Potency was 5.36 µM (active).

In the case of `CCOC(=O)N1CCC(NC(=O)c2ccc3nc(N4CCOCC4)sc3c2)CC1`, the Potency result is “inactive”.

In the case of `Cc1[nH]n(-c2ccccc2)c(=O)c1N=Nc1ccccc1C(=O)N1CCCCC1`, the Potency result is “inactive”.

Turning to `CC(C)OC(=O)CN1C(=O)C(=O)c2ccccc21`, the Potency entry is “inactive”.

With `CCOC(=O)/C(=N\Nc1cc(Cl)ccc1Cl)N1CCN(C)CC1`, the Potency result was “inactive”.

For `CCOc1ccc(S(=O)(=O)Nc2ccc(S(=O)(=O)Nc3cc(OC)ccc3OC)cc2)cc1`, the Potency result was “inactive”.

As to `O=C(O)CS/C(=C\c1ccc(F)cc1)c1nc2ccccc2s1`, the Potency was 23.9 µM (active).

`O=C1c2ccccc2C(=O)N1CCCc1nc(-c2ccccc2)no1`: the Potency result was “inactive”.

Consider `COc1ccc(C(=O)NCC(c2ccc(N(C)C)cc2)N2CCc3ccccc32)c(OC)c1` (stereo not drawn), for which the Potency entry was “inactive”.

With `Cc1c(NC(=O)Nc2ccc(F)c(Cl)c2)c(=O)n(-c2ccccc2)n1C`, the Potency result is “inactive”.

On to `CCCCc1nnc(NC(=O)CSc2nc(N)cc(=O)[nH]2)s1`, for which the Potency result was “inactive”.

Consider `COC(=O)c1ccccc1NC(=S)NC(=O)c1ccccc1F`, for which the Potency entry was “inactive”.

On to `CCOCCCNC(=O)c1c(NC(=O)c2nc(SC)ncc2Cl)sc2c1CCCC2`, for which the Potency result was “inactive”.

Turning to `COCc1c(N)c(C)nc(Cl)c1C#N`, the Potency was 10.7 µM (active).

Consider `CSc1ncc(C(=O)NCc2ccccc2Cl)c(C(F)(F)F)n1`, for which the Potency entry is “inactive”.

`O=[N+]([O-])c1ccccc1NCc1ccccc1Cl`: the Potency entry was “inactive”.

For the molecule `O=C(CSc1nc2c(c(=O)[nH]1)CN(Cc1ccc(F)cc1)CC2)Nc1ccccc1Cl`, the Potency entry is “inactive”.

Take `Cc1ccc(N2CC(C(=O)Nc3ccc(N(C)C)cc3)CC2=O)cc1Cl` (stereo not drawn): the Potency result was “inactive”.

Take `COCc1nnc(NC(=O)c2ccc3c(c2)OCO3)s1`: the Potency was 23.9 µM (active).

`Cc1cc(C(F)(F)F)n2ncc(-c3ccccc3)c2n1`: the Potency entry is “inactive”.

For `CCn1c(SCC(=O)NC2CCCC2)nnc1-c1ccoc1C`, the Potency result was “inactive”.

`COc1ccc(CNC(=O)COC(=O)c2c(C)nn(-c3ccccc3)c2C)cc1OC`: the Potency entry is “inactive”.

As for `C=CCc1c(C)nc2cc(-c3ccccc3)[nH]n2c1=O`, the Potency is 6.01 µM (active).

For `O=C(NCCCNC(=O)c1ccccc1Cl)c1cnccn1`, the Potency entry is “inactive”.

`C[C@H](NC(=O)NCCc1ccccc1)C(=O)O`: the Potency result is “inactive”.

With `CCOc1ccccc1NC(=O)Cn1c(=O)n(Cc2ccccc2)c(=O)c2c(C)c(C(=O)N(C)C)sc21`, the Potency result is “inactive”.

In the case of `Cn1c(=O)c2c(ncn2CC(=O)Nc2cccc(C(F)(F)F)c2)n(C)c1=O`, the Potency entry was “inactive”.

On to `CNC(=O)C1CC(=O)N(c2ccc(OCC(=O)Nc3ccccc3C)cc2)C1` (stereo not drawn), for which the Potency entry is “inactive”.

Turning to `CCOC(=O)CC1(NC(=O)c2cc(COc3cncc(Cl)c3)on2)CCCCC1`, the Potency entry is “inactive”.

With `O=C(Nc1ccc(C(=O)N2CCCCC2)cc1)c1cccc([N+](=O)[O-])c1`, the Potency entry is “inactive”.

On to `CCOC(=O)c1cn(Cc2cccc(C)c2)nn1`, for which the Potency entry was “inactive”.

Consider `COc1ccc(NC(=O)Cn2cc(C(=O)c3ccncc3)c(=O)c3cc(C)ccc32)cc1Cl`, for which the Potency result is “inactive”.

Regarding `CC(C)c1ccc(/C=C2\NC(=O)NC2=O)cc1`, the Potency was 21.3 µM (active).

Consider `Cc1nc(N2CCOCC2)nc2c1CCCC2`, for which the Potency result was “inactive”.

As for `Clc1cccc(N=C2NN=C(c3ccc4c(c3)OCCO4)CS2)c1`, the Potency is 2.13 µM (active).

Turning to `CCOC(=O)c1ccc(NC(=O)Cc2cccs2)cc1`, the Potency was 15.1 µM (active).

As to `CN(Cc1ccccc1)c1ccc(-c2nc(-c3ccccc3)no2)cc1[N+](=O)[O-]`, the Potency entry was “inactive”.

With `Cc1nn(CC(=O)Nc2ccc(F)cc2)c(=O)c2ccccc12`, the Potency entry was “inactive”.

Turning to `O=C(COC(=O)C1(c2ccc(F)cc2)CCCC1)N1CCNC1=O`, the Potency result was “inactive”.

For `COc1ccc(S(=O)(=O)c2c(Nc3ccc(C)cc3)sc(C(=O)c3ccc(C)cc3)c2N)cc1`, the Potency entry is “inactive”.

Regarding `Cc1cccc2c(=O)n3c(nc12)CCCCC3`, the Potency entry was “inactive”.

Turning to `O=c1oc2ccc(C#CC3(O)CCCCC3)cc2cc1-n1cc(-c2ccsc2)nn1`, the Potency entry is “inactive”.

Regarding `CC(C)c1ccc(OCC(O)CN2CCN(c3ccccn3)CC2)cc1` (stereo not drawn), the Potency result was “inactive”.

Turning to `NC(=O)C1CCN(C(=O)c2cn(-c3ccccc3)nc2-c2cccnc2)CC1`, the Potency result is “inactive”.

For `O=C(O)CCCCCCCCc1cn(CN2C(=O)c3ccccc3C2=O)nn1`, the Potency entry is “inactive”.

On to `CC(=O)Nc1cc(C(=O)NCc2ccc(F)cc2)ccc1Sc1ccc(F)cc1`, for which the Potency result was “inactive”.

As to `O=C(COC(=O)c1ccco1)NCc1ccc(Cl)cc1`, the Potency entry was “inactive”.

As to `Oc1c(CN2CCCC2)cc(COCc2ccccc2)c2cccnc12`, the Potency entry was “inactive”.

On to `CCc1ccccc1NC(=O)Cn1c(=O)n(-c2cccc(C)c2)c(=O)c2c1c1cc(OC)ccc1n2C`, for which the Potency entry was “inactive”.

For the molecule `COc1cc(/C=N/O)ccc1OCc1ccc([N+](=O)[O-])cc1`, the Potency is 2.69 µM (active).

Take `CCN(C(=O)COC(=O)Cc1c(F)cccc1Cl)c1c(N)n(Cc2ccccc2)c(=O)[nH]c1=O`: the Potency entry was “inactive”.

Consider `Cc1ccccc1-n1c(=O)c2ccccc2n(Cc2ccc(F)cc2)c1=O`, for which the Potency result was “inactive”.

For `COc1ccc2oc(=O)c(C(=O)N3CCCc4ccccc43)cc2c1`, the Potency result is “inactive”.

Take `CN(CC(=O)Nc1ccccc1F)S(=O)(=O)c1ccc2c(c1)c(=O)n(C)c(=O)n2C`: the Potency result was “inactive”.

Take `O=[N+]([O-])c1ccc(F)cc1Oc1nc(-c2cccnc2)nc2ccccc12`: the Potency result was “inactive”.

On to `CC(=O)c1ccc(NC(=O)c2ccc3c(Cl)c4c(nc3c2)CCCC4)cc1`, for which the Potency entry was “inactive”.

In the case of `Cc1nc(-c2ccc(NC(=O)c3cccs3)cc2)cs1`, the Potency was 0.426 µM (active).

For the molecule `NC(=O)Cn1cc(/C=N\NS(=O)(=O)c2ccccc2)c2ccccc21`, the Potency result was “inactive”.

Take `CS(=O)(=O)c1ccc2nc(NC(=O)c3ccc(Cl)nc3)sc2c1`: the Potency is 21.3 µM (active).

As to `CCN(CC)S(=O)(=O)c1ccc(C(=O)N=c2sc3cccc(OC)c3n2C)cc1`, the Potency result is “inactive”.

In the case of `COc1cc(C(=O)OCC(=O)NC(C)CCc2ccccc2)cc(OC)c1OC` (stereo not drawn), the Potency entry was “inactive”.

For the molecule `Cc1ccc(-c2nc(S(=O)(=O)c3ccc(C)cc3)c(N3CCCCCC3)o2)cc1`, the Potency entry was “inactive”.

On to `CNS(=O)(=O)c1ccc(N2CCCC2=O)c([N+](=O)[O-])c1`, for which the Potency result is “inactive”.

Take `Cc1ccc(Nc2nnc(SC(C)C(=O)NC3CC3)s2)cc1` (stereo not drawn): the Potency entry is “inactive”.

Turning to `CC(Oc1ccc(Br)cc1)C(=O)NC1CCCCCC1` (stereo not drawn), the Potency entry was “inactive”.

Consider `O=C(O)c1ccccc1NC(=O)c1ccccc1-c1ccccc1C(=O)O`, for which the Potency entry was “inactive”.

Turning to `Cc1cccn2c(=O)c(C(=O)NC(C)c3ccccc3)cnc12` (stereo not drawn), the Potency entry was “inactive”.

Take `O=C(Nc1cccc2cccnc12)c1cccc2c(Br)cccc12`: the Potency entry is “inactive”.

Turning to `COc1ccc2[nH]c(C(=O)N/N=C/c3cc(OC)c(OC)c(OC)c3)cc2c1`, the Potency is 12 µM (active).

In the case of `COCn1c(COc2ccccc2)nc2ccccc21`, the Potency is 16.9 µM (active).

Regarding `Cc1ccccc1CS(=O)(=O)CC1Nc2ccc(C(=O)NCc3ccc(Cl)cc3)cc2NC1=O` (stereo not drawn), the Potency result is “inactive”.

In the case of `Cc1nc2ccc(NC(=O)C(F)(F)F)cc2o1`, the Potency entry is “inactive”.

As for `CC(=O)Oc1ccc(N(C(C)=O)S(=O)(=O)c2ccc3ccccc3c2)cc1Br`, the Potency result was “inactive”.

In the case of `CO[C@H]1[C@@H]2C=CO[C@@H](O[C@H]3O[C@@H](CO)[C@H](O)[C@@H](O)[C@@H]3O)[C@@H]2[C@@]2(CO)O[C@@H]12`, the Potency result was “inactive”.
